# Where two headings read alike, the source gives them in different places. Screen size: about 13,000 compounds; about 3,200 (25%) showed an effect of 50% or more. The list shows a part of the results.
# Tested on: P. falciparum stage V gametocytes
# Parameters: BacTiter-Glo ATP luminescence viability of purified stage V gametocytes in 384-well plates, per cent inhibition versus DMSO
# Conditions: 48 h, 5 µM, inhibitor
Structure (SMILES),% Inhibition [%],% Inhibition (% Inhibition) [%]
CC(C)(C)OC(=O)NCc1ccc(Nc2nnc(-c3ccc(OCC(=O)NC[C@@H]4CC[C@H]5C[C@@H]4C5(C)C)c([N+](=O)[O-])c3)o2)cc1 [TCMDC-135039],110.7,
O=C(NCCCc1ccccc1)c1csc(C2CCCN(C(=O)c3ccc(O)c(-c4cccc5ccccc45)c3)C2)n1 (stereo not drawn) [TCMDC-140154],-33.08,
CC1(C)N=C(N)N=C(N)N1OCCCOc1cc(Cl)cc(Cl)c1 [TCMDC-131790],16.66,
CC(=O)c1ccc(-c2ccc(C(=O)NCCCCN3CCC(c4ccc5c(c4OCC(N)=O)CCCC5)CC3)cc2)s1 [TCMDC-134174],-29.18,
COc1cc2nc(NCCC(C)C)n3nc(-c4ccccc4)nc3c2cc1OC [TCMDC-124451],-18.82,
O=C(NC1CCN(Cc2ccc(Cl)cc2)CC1)c1cn(-c2ccccc2)nc1-c1cccnc1 [TCMDC-125254],-34.02,
CC1(C)N=C(N)N=C(N)N1OCC1COc2ccccc2O1 (stereo not drawn) [TCMDC-131585],1.956,
Cn1cncc1C(=O)Nc1cccc(-c2cccc(-c3nc4ccc(C(F)(F)F)cc4[nH]3)c2)c1 [TCMDC-137061],89.86,
COc1ccc(Nc2ncc3c(-c4cccc(NC(=O)c5ccc(N)cc5)c4)c[nH]c3n2)cc1OC [TCMDC-135250],-78.65,
Cc1ccc(CN2CCCN(Cc3cccc(C(=O)Nc4ccc(C(C)(C)C)cc4)c3)CC2)s1 [TCMDC-135991],-86.63,
Cc1ccc2cc(NCCCCCCCCON3C(N)=NC(N)=NC34CCCCC4)ccc2n1 [TCMDC-140362],9.593,
COCCCNc1nc2cc(OC)c(OC)cc2c2nc(-c3ccccc3)nn12 [TCMDC-124408],0.2335,
CCN(CC)c1ccc2nc(N)nc(N)c2c1 [TCMDC-137860],-57.34,
CC(=O)Nc1ccc(CN(Cc2cccc(OC(C)(C)C)c2)Cc2ccc3c(c2)OCCO3)cc1 [TCMDC-136613],87.49,
O=C(NC1CCN(CCCc2ccccc2)CC1)c1ccc(-c2cccc(C(F)(F)F)c2)s1 [TCMDC-134323],-38.84,
O=C(N[C@H]1CCN(Cc2ccc(OCCCN3CCCCC3)cc2)C1)c1ccc2ccccc2c1 [TCMDC-141775],63.18,
CSC1=NC(=Nc2ccccc2C)C2(CCC(C(C)(C)C)CC2)N1c1ccccc1Cl (centres unmarked) [TCMDC-124136],53.76,
FC(F)(F)c1ccc(-c2cncc(-c3ccc(C(F)(F)F)cc3)n2)cc1 [TCMDC-138711],-27.18,
Cc1cc(=O)oc2c1ccc1oc(C(O)c3ccc(Cl)cc3)c(C)c12 (centres unmarked) [TCMDC-123999],-9.04,

Structure (SMILES),% Inhibition [%],% Inhibition (% Inhibition) [%]
CCCc1ccc2c(c1O)CCC(N(CCC)CCC)C2 (centres unmarked) [TCMDC-138031],-27.54,
COc1ccc(F)cc1-c1ccccc1CNC(=O)CN(C)S(=O)(=O)c1cc(C)cc(Cl)c1C [TCMDC-132302],82.24,
COc1ccc(C(=O)CCC(=O)N(CCC2CCCN2C)Cc2ccc(-c3ccc(CNCCc4ccc(S(C)(=O)=O)cc4)cn3)cc2)cc1F (centres unmarked) [TCMDC-141513],-2.666,
COc1ccc2nccc([C@@H](O)CN3CCC(NCc4nc5c(cc4Cl)SCC(=O)N5)C(F)C3)c2c1 (some centres unmarked) [TCMDC-141717],,2.766
O=C(/C=C/c1ccc(Cl)c(Cl)c1)N1CCC(CCN2CCc3[nH]c4ccccc4c3C2)CC1 [TCMDC-134173],-40.99,
CCN(CC)CCN(Cc1ccc(-c2ccc(C(F)(F)F)cc2)cc1)C(=O)Cn1c(CCc2cccc(F)c2F)nc(=O)c2ccc(C)cc21 [TCMDC-141086],74.83,
O=C(NCCc1ccccc1)N(Cc1cccc(-c2ccc(CNCCc3ccccc3)cc2)c1)C1CCN(Cc2ccccc2)CC1 [TCMDC-140617],94.88,
CNCc1cccc(-c2ccc3ccnc(N)c3c2)c1 [TCMDC-136794],70.03,
N=C(N)NN=CC(=O)Nc1ccc(Cl)cc1 [TCMDC-137472],9.695,
COc1cc(Cc2cnc(N)nc2N)cc(OCCCCCC(=O)O)c1OC [TCMDC-137677],-23.13,
COc1ccc(C=C2SC(=O)NC2=Nc2ccccc2)c(OC)c1 [TCMDC-123697],23.55,
COC(=O)c1ccc(-c2ccc(C(=O)NCC3CCN(c4nc(N)c5cc(OC)c(OC)cc5n4)CC3)cc2)cc1 [TCMDC-138721],127,
COc1ccc2nc3cc(Cl)ccc3c(NCCCCCCNc3c4ccc(Cl)cc4nc4ccc(OC)cc34)c2c1 [TCMDC-137503],106.2,
CC(Sc1n[nH]c(-c2cccs2)n1)C(=O)c1c[nH]c2ccccc12 (centres unmarked) [TCMDC-125010],53.42,
CCN1CCN(CCNc2c3ccccc3nc3ccccc23)CC1.Cl [TCMDC-137545],85.19,
CCC(C)Oc1ccc2nc(N)nc(N)c2c1Cl (stereo not drawn) [TCMDC-137760],3.28,
O=C(/C=C/c1ccc(C(F)(F)F)cc1)NCCCCCN1CCCN(C(=O)Nc2ccc(Cl)c(C(F)(F)F)c2)CC1 [TCMDC-136105],-22.56,
CCCCC(=O)Nc1nc2ccc([N+](=O)[O-])cc2s1 [TCMDC-123686],-7.174,
COc1ccc(-n2nc(C)c3c2NC(=O)CC3c2ccccc2OCc2ccccc2F)cc1 (centres unmarked) [TCMDC-124907],2.012,
